The term inhibition denotes the relative decrease from the control value, in per cent.

About 150 (2.7%) of roughly 5,600 compounds showed an effect of 50% or more. This excerpt belongs to a sample that is enriched for strong results.

Assay [1] has as its target T1, Protein deacetylase HDAC6 (Homo sapiens) (UniProt Q9UBN7).
T1 sequence (whole entry): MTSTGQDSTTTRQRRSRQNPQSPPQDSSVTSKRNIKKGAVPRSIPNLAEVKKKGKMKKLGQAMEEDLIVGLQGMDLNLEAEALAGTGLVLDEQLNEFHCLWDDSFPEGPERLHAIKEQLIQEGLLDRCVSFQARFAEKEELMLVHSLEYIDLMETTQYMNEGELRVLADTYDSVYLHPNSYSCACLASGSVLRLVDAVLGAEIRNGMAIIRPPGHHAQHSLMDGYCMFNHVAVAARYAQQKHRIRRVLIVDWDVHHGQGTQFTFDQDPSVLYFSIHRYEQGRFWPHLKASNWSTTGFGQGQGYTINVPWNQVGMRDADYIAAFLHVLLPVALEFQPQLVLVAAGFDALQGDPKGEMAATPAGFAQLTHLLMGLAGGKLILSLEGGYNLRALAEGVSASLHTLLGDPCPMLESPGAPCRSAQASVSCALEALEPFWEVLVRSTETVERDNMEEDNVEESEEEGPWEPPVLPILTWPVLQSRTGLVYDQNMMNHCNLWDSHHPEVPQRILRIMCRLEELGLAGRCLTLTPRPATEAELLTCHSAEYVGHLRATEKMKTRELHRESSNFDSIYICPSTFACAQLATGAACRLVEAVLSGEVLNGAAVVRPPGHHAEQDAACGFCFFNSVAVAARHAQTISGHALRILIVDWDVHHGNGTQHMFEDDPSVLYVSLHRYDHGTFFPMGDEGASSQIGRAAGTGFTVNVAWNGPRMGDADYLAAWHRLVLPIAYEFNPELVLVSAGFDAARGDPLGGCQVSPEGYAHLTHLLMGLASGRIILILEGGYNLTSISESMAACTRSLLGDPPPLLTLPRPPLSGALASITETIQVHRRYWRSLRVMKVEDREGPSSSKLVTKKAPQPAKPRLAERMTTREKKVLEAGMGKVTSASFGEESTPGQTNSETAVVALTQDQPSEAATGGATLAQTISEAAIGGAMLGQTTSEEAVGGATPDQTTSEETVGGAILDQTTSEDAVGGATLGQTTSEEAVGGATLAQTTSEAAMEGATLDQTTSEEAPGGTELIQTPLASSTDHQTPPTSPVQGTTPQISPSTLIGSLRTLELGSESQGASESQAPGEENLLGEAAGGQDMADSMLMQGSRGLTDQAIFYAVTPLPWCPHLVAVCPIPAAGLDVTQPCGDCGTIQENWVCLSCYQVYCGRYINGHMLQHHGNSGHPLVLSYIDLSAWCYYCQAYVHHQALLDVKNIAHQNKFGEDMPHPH
The conditions noted are these: at 10 µM.

Assay [2] has as its target Protein deacetylase HDAC6 (Homo sapiens) (UniProt Q9UBN7). The conditions noted are these: at 10 µM. The source holds these as a separate data set.

Regarding `CC(C)Oc1ccc2c(=O)c(-c3ccccc3)coc2c1`, in assay [1], the inhibition came to -8.43%.
As for `COc1ccccc1C(=O)Nc1cccc(NC(=O)c2cccc(C)c2)c1`, in assay [1], the inhibition was 8.47%.
Still for that read-out and setting: next, `NS(=O)(=O)c1nn2cc(-c3ccccc3)nc2s1`: 82%; `COc1ccc(C(C)=O)c(O)c1`: 0.72%.
Take FLUPENTIXOL, CHEMBL6066864: in assay [2], the inhibition came to 14.4%.
Regarding `CC(C)Oc1ccc(Cc2ccc(NC3=NCCN3)cc2)cc1`, in assay [1], the inhibition was 18.9%.
On the same count and under the same terms, next, `N[C@@H](C(=O)O)c1ccc(O)c(C(=O)O)c1`: -2.24%; `COc1ccc2[nH]c(C(=O)c3ccccc3)cc2c1`: 73.2%; `O=C(NCC1CN(c2ccc(N3CCOCC3=O)cc2)C(=O)O1)c1ccc(Cl)s1` (stereo not drawn): 2.41%.
On the same count and under the same terms, next, `COc1ccc(-c2cc(=S)ss2)cc1`: 67.3%; `COc1cc(C(C)=O)ccc1O`: 4.49%.
Same read-out and setting: next, `COc1cc2nc(N3CCN(C(=O)C4COc5ccccc5O4)CC3)nc(N)c2cc1OC` (stereo not drawn): -3.15%; `CC(C)(N)c1nc(-c2ccc(OC(F)(F)F)cc2)c[nH]1`: 3.83%; `O=C(c1ccc(/C=C/c2n[nH]c3ccccc23)cc1)N1CCNCC1`: 98%.
Take `CC/C(=C(\c1ccc(O)cc1)c1ccc(OCCNC)cc1)c1ccccc1`: the inhibition in assay [1] was found to be -2.91%.
Same read-out and setting: next, `NC(=O)c1cccnc1`: 9.25%.
CARBOPLATIN, CHEMBL1351: the inhibition in assay [2] was -2.28%.
Turning to `Fc1ccc2c(CCNCc3cccc(OCC(F)(F)C(F)F)c3)c[nH]c2c1`, the inhibition in assay [1] is 4.2%.
Same read-out and setting: next, `CC(=O)C1=C(O)C=C2Oc3c(C(C)=O)c(O)c(C)c(O)c3[C@@]2(C)C1=O`: -7.8%; `O=C(O)c1ccc(NC(=O)[C@H](Cc2ccc(O)cc2)NC(=O)c2ccccc2)cc1`: 3.32%; `CCN1C(=O)CNc2ncc(-c3ccc(-c4nc[nH]n4)nc3C)nc21`: 0.29%.
Consider `CNC(=O)c1c(C)oc2cc(Oc3ncnc4cc(OC)c(OC)cc34)ccc12`, for which the inhibition in assay [1] is 14.7%.
Take `CC1(C)OC[C@H](NC(=O)Nc2ccc(Br)cc2Br)[C@H](c2ccccc2)O1`: the inhibition in assay [1] is -0.73%.
Still for that read-out and setting: next, `O=C1NC(=O)/C(=C/c2cccc(C(F)(F)F)c2)S1`: 8.21%.
Same read-out and setting: next, `Oc1ccc(OCc2ccccc2)cc1`: 87%.
Take “ACRIFLAVINE HYDROCHLORIDE, CHEMBL5219995”: the inhibition in assay [2] turned out to be 7.54%.
As to `COc1ccc(Cl)cc1[C@]1(F)C(=O)Nc2cc(C(F)(F)F)ccc21`, the inhibition in assay [1] is -2.57%.
The same measure, in the same setting: next, `CCCCOCCOc1nc(-c2ccc(C(=O)O)c(F)c2)sc1C`: 0.11%; `NC1(C(=O)N[C@@H](CCO)c2ccc(Cl)cc2)CCN(c2nc[nH]c3nccc2-3)CC1`: 5%; `Cc1cc2ncc(C(=O)NCC(C)(C)NCC(=O)N3CCC[C@H]3C#N)cn2n1`: 2.17%.
Still for that read-out and setting: next, `N#CCNC(=O)c1ccc(-c2ccnc(Nc3ccc(N4CCOCC4)cc3)n2)cc1`: -5.68%; `N#Cc1c[nH]c2c(C(=O)N3CCN(CCc4ccc(F)cc4)CC3)cccc12`: 4.22%; `O=C(O)c1cc(-c2ccccc2)nc2ccccc12`: -1.66%.
Still for that read-out and setting: next, `CCNC(=O)CC[C@@H](N)C(=O)O`: -3.08%; `CCC(C(=O)O)c1ccc(CC(C)C)cc1` (stereo not drawn): 5.56%.
In the case of `O=C(O)CN1C(=O)c2cccc3cccc(c23)C1=O`, the inhibition in assay [1] is 5.8%.
On the same count and under the same terms, next, `CSc1nc(-c2ccc(F)cc2)c(-c2ccnc(NC(C)c3ccccc3)c2)[nH]1` (stereo not drawn): -0.06%; `CN[C@H](CC(C)C)C(=O)N[C@H]1C(=O)N[C@@H](CC(N)=O)C(=O)N[C@H]2C(=O)N[C@H]3C(=O)N[C@H](C(=O)N[C@H](C(=O)O)c4cc(O)cc(O)c4-c4cc3ccc4O)[C@H](O[C@H]3C[C@](C)(N)[C@@H](O)[C@H](C)O3)c3ccc(c(Cl)c3)Oc3cc2cc(c3O[C@@H]2O[C@H](CO)[C@@H](O)[C@H](O)[C@H]2O[C@H]2C[C@](C)(NCc3ccc(-c4ccc(Cl)cc4)cc3)[C@@H](O)[C@H](C)O2)Oc2ccc(cc2Cl)[C@H]1O`: 0.32%.
In the case of `CO[C@H]1/C=C/O[C@@]2(C)Oc3c(C)c(O)c4c(O)c(cc(O)c4c3C2=O)NC(=O)/C(C)=C\C=C\C(C)[C@H](O)[C@@H](C)[C@@H](O)[C@@H](C)[C@H](OC(C)=O)[C@@H]1C` (stereo partly drawn), the inhibition in assay [1] came out at 1.34%.
Still for that read-out and setting: next, `O=C(Nc1ccc(F)cc1)N1CCc2ccccc2C1c1ccc(C(F)(F)F)cc1` (stereo not drawn): -5.96%; `N#C/C(=C\c1ccc(O)c(O)c1)C(=O)NCCCc1ccccc1`: 17.5%.
The same measure, in the same setting: next, `O=C(CCCCCCCn1cc(-c2cccnc2)nn1)Nc1ccccc1-c1ccccc1`: -3.08%; `C/C(=N\c1ccccc1N)c1c(C)cc(=O)n(O)c1O`: 2.45%.
Still for that read-out and setting: next, `COc1ccc(O)cc1`: 1.74%.
In the case of `CCCC[C@]1(CC)CS(=O)(=O)c2cc(CNC(CC(=O)O)CC(=O)O)c(OC)cc2[C@@H](c2ccccc2)N1`, in assay [1], the inhibition was 0.63%.
Same read-out and setting: next, `O=C(CCCCCCNC(=O)c1cnc(N(c2ccccc2)c2ccccc2)nc1)NO`: 97.5%.
Same read-out and setting: next, `CCOc1cccc(NC(=O)c2ccc(N3CCCC3)c(C(F)(F)F)c2)c1`: 0.15%; `Cn1nc(-c2ccc(C(F)(F)F)cc2)nc2c(=O)n(C)c(=O)nc1-2`: 82.8%; `COc1cc(-n2cnc3cc(-c4ccc(Cl)cc4)sc3c2=O)ccc1OCCN1CCCC1`: 2.09%.
As to `COc1cc2nc(N3CCN(C(=O)C4CCCO4)CC3)nc(N)c2cc1OC` (stereo not drawn), the inhibition in assay [1] is 79%.
For the compound `Cc1nc(-c2ccc(OCC(C)C)c(C#N)c2)sc1C(=O)O`, in assay [1], the inhibition stood at 98.8%.
Turning to `O=C(O)Cc1ccc(CCNS(=O)(=O)c2ccc(Cl)cc2)cc1`, the inhibition in assay [1] is 9.85%.
The same measure, in the same setting: next, `CC(C)(C)/[N+]([O-])=C/c1ccc(S(=O)(=O)O)cc1S(=O)(=O)O`: -5.01%; `CC[C@]1(O)C[C@@H]2CN(CCc3c([nH]c4ccccc34)[C@@](C(=O)OC)(c3cc4c(cc3OC)N(C)[C@H]3[C@@](O)(C(N)=O)[C@H](O)[C@]5(CC)C=CCN6CC[C@]43[C@@H]65)C2)C1`: -4.06%; `CCCc1c(OCCCOc2ccc(OCC(=O)O)cc2)ccc(CC=O)c1O`: -1.53%.
The same measure, in the same setting: next, `CCOc1ccc(-n2c([C@@H](C)N(Cc3cccnc3)C(=O)Cc3ccc(OC(F)(F)F)cc3)nc3ncccc3c2=O)cc1`: -2.97%; `O=C(N/N=C/c1ccc(O)c(O)c1)c1cc2ccccc2cc1O`: 32.8%; `C#Cc1cccc(Nc2ncnc3cc(OC)c(OCCCCCCC(=O)NO)cc23)c1`: 94.6%.
Still for that read-out and setting: next, `c1ccc(-c2ccc(CNc3nc(-c4ccccn4)nnc3-c3ccccc3)cc2)cc1`: 6.43%; `CC(=O)Nc1ncc([N+](=O)[O-])s1`: -3.88%; `CC(C)c1ccc(-c2cc(=O)c3ccccc3o2)cc1`: 77.3%.
On to `CC(C)C[C@@H](NC(=O)OCC1c2ccccc2-c2ccccc21)C(=O)O`, for which, in assay [1], the inhibition is 3.37%.
Still for that read-out and setting: next, `COc1cc(C(=O)NC2CCCNC2)cc(OC)c1OC` (stereo not drawn): -2.46%.

The record behind these values is ChEMBL document CHEMBL4808148, “HDAC6 screening dataset using tau-based substrate in an enzymatic assay yields selective inhibitors and activators” (2021).
